PubChem BioAssay (NCATS)
Inconclusive results are not listed. The source made the active and inactive calls. Calls come from the whole dose curve; as a rule, active = well fitted inhibition curve with a large enough effect; inconclusive = small, poorly fitted or top-dose-only effect; inactive = no such curve, though single readings can be large or run the other way.

experiment: qHTS for Inhibitors of the Aldehyde Dehydrogenase Family (ALDH1A2, ALDH1A3, ALDH2, ALDH3A1) (AID 2061307); conditions: ALDH inhibition qHTS; series mostly up to 50.3 µM; activity change, negative = inhibition: at the top concentration; note: nearly all actives have a fitted effect of over 50% in size; for Potency: test system not described further here
% is set by controls: 0 for no effect and ±100 for the full control effect; potency is the fitted concentration of half-maximal effect.

Row | SMILES | activity change, negative = inhibition | Potency
1 | O=C(Nc1ccncc1)c1cccs1 | -78.7% (inactive) | 
2 | O=C(CSc1n[nH]c2nc3ccccc3n12)Nc1cc(C(F)(F)F)ccc1Cl |  | 15.8 µM (active)
3 | N#Cc1ccc(NC(=O)Cn2cnc3ccccc3c2=O)cc1 | -22.5% [at 34.4 µM] (inactive) | 
4 | Fc1cccc(F)c1CNCc1cccnc1-n1cccn1 |  | 3.98 µM (active)
5 | COc1ccc2nc(-c3cnn(Cc4ccccc4)c3)sc2c1 | -13% (inactive) | 
6 | COc1ccc(-n2c(C)c(C(C)=O)c3cc(OC(=O)c4ccco4)ccc32)cc1 | 13.3% [at 34.4 µM] (inactive) | 
7 | CCOc1ccc(NC(=O)CSCC(=O)Nc2ccc(C)cc2)cc1 | -9.3% (inactive) | 
8 | CC(C)Oc1ccc(-c2nc(C(=O)Nc3ncn[nH]3)cs2)cc1 |  | 3.55 µM (active)
9 | O=C(Nc1nncs1)c1ccn(-c2ccc(F)cc2)n1 | 0% [at 34.4 µM] (inactive) | 
10 | Cc1ccccc1Cn1cnc2cc(-c3cccc(NC(=O)Cc4ccccc4)n3)ccc21 (tested in a mixture with another compound) | -8.56% (inactive) | 
11 | Cn1c(C(=O)O)cnc1-n1cc(Cc2ccc(S(N)(=O)=O)cc2)c(-c2ccccc2)n1 | 0.644% (inactive) | 
12 | CCc1cccc(CC)c1-n1c(C)c(C(=O)NC2CC2)cc(-c2nc(-c3ccc(Cl)cc3)cs2)c1=O | -11.7% (inactive) | 
13 | COC(=O)CC(=O)Nc1ccccc1C(=O)O | -6.46% (inactive) | 
14 | C=Cc1cc(NC(=O)CN)cc(-c2nn3c(=O)cc(N4CCNCC4)nc3s2)c1 | 91.2% (inactive) | 
15 | CC(=O)c1cc2c(cc1NC(=O)c1cnn(-c3ccc(F)cc3F)c1)OCO2 | -13.3% [at 34.4 µM] (inactive) | 
16 | CCn1c(=O)cc(OCC(=O)N2CCN(c3cccc(Cl)c3)CC2)c2ccccc21 | -10.8% (inactive) | 
17 | COc1cc2nc(N3CCN(C)CC3)nc(N)c2cc1OC | 0.956% (inactive) | 
18 | O=C(O)c1csc(-n2nc(-c3ccc(F)c(F)c3)cc2Cc2nn[nH]n2)n1 | 2.88% (inactive) | 
19 | O=C(Nc1cccnc1Cl)c1cc(-c2cccc(Cl)c2)on1 | -20.9% [at 34.4 µM] (inactive) | 

Row | SMILES | activity change, negative = inhibition | Potency
20 | Cc1ccccc1C(=O)n1ccc2cc(-c3cccc(NC(=O)Cc4ccccc4)n3)cnc21 | -20.7% (inactive) | 
21 | O=C(Nc1ncc(Cc2ccc(C(F)(F)F)cc2)s1)C1CCC(c2ccccc2)CC1 (stereo not drawn) | -3.71% (inactive) | 
22 | O=[N+]([O-])c1cccnc1S(=O)(=O)c1ccccc1 | -30.2% (inactive) | 
23 | O=C(Nc1cc(S(=O)(=O)N2CCOCC2)ccc1N1CCCCC1)c1cc(-c2ccccn2)nc2ccccc12 | -18.7% (inactive) | 
24 | Fc1ccc(CN2CCC(N(CCc3ccccc3)Cc3ccccc3)CC2)cc1 | -35.2% (inactive) | 
25 | CS(=O)(=O)c1cccc(-c2csc3ncnc(Sc4nncs4)c23)c1 | -7.51% (inactive) | 
26 | Nc1c(Cc2ccc(S(N)(=O)=O)cc2)c(-c2ccccc2)nn1-c1nc(C(=O)O)co1 | -2.94% (inactive) | 
27 | Cc1cccc(C)c1Nc1c(-c2ccccn2)nc2ccc(Cl)cn12 | -2.05% (inactive) | 
28 | O=C(Nc1ccc(CCO)cc1)c1ncoc1-c1ccccc1Cl | -14.7% [at 34.4 µM] (inactive) | 
29 | O=S(=O)(Nc1ccccc1F)c1cccc(NC(=S)NCCN2CCOCC2)c1 | -5.69% (inactive) | 
30 | COc1ccc(-n2ncc3c2CCCC3NC(=O)c2cccc(C(F)(F)F)c2)cc1 (stereo not drawn) |  | 11.3 µM (active)
31 | O=C1C[C@](c2ccc(N3CCOCC3)cc2)(c2ccsc2)NC(=O)C1Sc1ccccc1Cl (stereo partly drawn) | -27.4% (inactive) | 
32 | O=C(c1ccco1)N1CCN(Cc2nc3ccccc3c(=O)n2-c2ccccc2[N+](=O)[O-])CC1 | -18% (inactive) | 
33 | CSc1cc2c(s1)c1cnn(Cc3cccc(N)c3)c(=O)c1n2C | 9.91% (inactive) | 
34 | CCc1ccc(CNC(=O)c2cnc3c(C)cccn3c2=O)cc1 | -29.4% [at 34.4 µM] (inactive) | 
35 | COC(=O)c1ccc(NC(=O)CN(c2cccc(C(F)(F)F)c2)S(C)(=O)=O)cc1 | -6.97% (inactive) | 
36 | Nc1ccc(Cn2ccc3c4c(N)nc(N)nc4ccc32)cc1 | 91.5% (inactive) | 
37 | O=C(O)Cc1ccc(S(=O)(=O)N2CCCC2)s1 |  | 11.3 µM (active)
38 | Oc1[nH]c2ccccc2c1N=NC(=S)Nc1cccnc1 | -3.64% (inactive) | 
